A short description of assay [1]: qHTS assay to identify small molecule agonists of the estrogen receptor alpha (ER-alpha) signaling pathway in the presence of an antagonist - cell viability counter screen (AID 1259386). Further: nearly all actives have a fitted effect of over 30% in size. Further: potency means the concentration at half of the fitted maximal effect. The method, boiled down: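 Compounds tested at 15 concentrations for 22 h at 37C alongside 10.0nM (final) ICI-182,780 antagonist, in VM7Luc4E2 cells grown in phenol red-free, charcoal-stripped medium. Viability read by CellTiter-Fluor fluorescence after 1 h reagent incubation.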

Assay [2] deals with Progesterone receptor (Homo sapiens) (UniProt P06401). Kind of assay: qHTS assay to identify small molecule agonists of the progesterone receptor (PR) signaling pathway (AID 1346784; calls by dose curve; further: nearly all actives have a fitted effect of over 30% in size). The method, boiled down:
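The screen uses PR-UAS-bla HEK 293T cells in charcoal-stripped serum (2%). Compounds are applied for 16 hr at 37C after a 6 hr pre-incubation, and reporter activity is detected with a FRET beta-lactamase substrate after 2 hr at room temperature.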

Assay [3] has the same target. Kind of assay: qHTS assay to identify small molecule antagonists of the progesterone receptor (PR) signaling pathway (AID 1346795; active means well fitted inhibition curve with a large enough effect in the signal ratio in the repeat runs, not every such curve was filed as active; the % refers to the signal ratio). The method, boiled down: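 After 6 hr plating at 37C in 2% stripped-serum medium, PR-UAS-bla HEK293T cells got compounds, then 1 nM R5020. Sixteen hours later, LiveBLAzer substrate was applied for 2 hr at room temperature and fluorescence was recorded.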

Assay [4] is described as follows: qHTS assay to identify small molecule antagonists of the TGF-beta/Smad signaling pathway - cell viability counter screen (AID 1346824). Further: nearly all actives have a fitted effect of over 50% in size. The method, boiled down:
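SBE-bla HEK 293T cells, incubated overnight, then compound plus 0.25 ng/mL TGF-beta1 (stock added) for 5 hr at 37 C. Viability was read in the same wells by CellTiter-Glo luminescence after 30 min at room temperature.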

Assay [5] can be described thus: qHTS assay to identify small molecule agonists of the TGF-beta/Smad signaling pathway - cell viability counter screen (AID 1346829). Further: top concentration of the series differs between compounds; nearly all actives have a fitted effect of over 45% in size. The method, boiled down:
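Compound-treated SBE-bla HEK 293T cells (5 hr, 37 C) were assessed for viability with CellTiter-Glo in parallel with the reporter read.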

For assay [6], the target named is Thyrotropin-releasing hormone receptor (Homo sapiens) (UniProt P34981). In words: qHTS assay to identify small molecule antagonists of the thyrotropin-releasing hormone receptor (TRHR) signaling pathway (AID 1346877; active means well fitted inhibition curve with a large enough effect in the repeat runs, not every such curve was filed as active; further: series mostly up to about 51 µM). The method, boiled down:
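Antagonist mode: after a 5 min room-temperature compound exposure, cells were stimulated with 1 nM (final) TRH. Dye-loaded TRHR-HEK293 cells were used, and calcium-dependent fluorescence was followed for 3 min, with 15-point titrations run in triplicate.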

The target is the same in assay [7]. Kind of assay: qHTS assay to identify small molecule agonists of the thyrotropin-releasing hormone receptor (TRHR) signaling pathway (AID 1346891; calls by dose curve;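 further: HEK293 cells expressing TRHR with calcium dye readout; series mostly up to about 58 µM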). The method, boiled down:
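Kinetic fluorescence (3 min, 1 s intervals) reported intracellular calcium after compound transfer onto TRHR-Hek293 cells pre-loaded with dye for 2 h at 37 °C.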

Assay [8] in a line: Human pregnane X receptor (PXR) small molecule agonists, qHTS cell viability counter screen (AID 1346977). Further: nearly all actives have a fitted effect of over 50% in size. Further: potency means the concentration at half of the fitted maximal effect. The method, boiled down: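 HepG2 cells stably carrying the PXR-Luc reporter are cultured with 5% charcoal-stripped FBS and treated with compounds for 24hr. CellTiter-Fluor is added at 23hr and fluorescence is read after 1hr.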
Assay [9] in a line: Caspase-3/7 induction in HepG2 cells by small molecules, qHTS assay (AID 1346978). Further: nearly all actives have a fitted effect of over 15% in size. The method, boiled down:
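Wild-type HepG2 cells, 2,000/well, settled 5 hr at 37 C and 5% CO2, then compound-treated for 17 hr; caspase-3/7 activity read by luminescent Caspase-Glo 3/7 after 30 min at room temperature.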

The nature of assay [10]: Caspase-3/7 induction in CHO-K1 cells by small molecules, qHTS cell viability counter screen (AID 1346979). Further: nearly all actives have a fitted effect of over 35% in size. Further: potency means the concentration at half of the fitted maximal effect. The method, boiled down: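 Seeding: 1,500 CHO-K1 cells/well. Rest: 5hr, 37C. Treatment: compounds in DMSO, 16hr. Read: CellTiter-Fluor, 1hr, fluorescence.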
The nature of assay [11]: Caspase-3/7 induction in CHO-K1 cells by small molecules, qHTS assay (AID 1346980). Further: nearly all actives have a fitted effect of over 15% in size. The method, boiled down:
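Wild-type CHO-K1 cells exposed to compounds for 17hr at 37 C, 5% CO2. Caspase-3/7 activity then measured by Caspase-Glo 3/7 luminescence after 30min at room temperature.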

Assay [12] can be described thus: Caspase-3/7 induction in HepG2 cells by small molecules, qHTS cell viability counter screen (AID 1346981). Further: nearly all actives have a fitted effect of over 30% in size. Further: potency means the concentration at half of the fitted maximal effect. The method, boiled down:
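CellTiter-Fluor fluorescence measured viability in the same wells used for Caspase-Glo 3/7. HepG2 (wild type) at 2,000 cells/well were pre-incubated 5 hr, dosed, and given reagent at 16 hr, with 1 hr further at 37C.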

Assay [13] has as its target Nuclear receptor subfamily 1 group I member 2 (Homo sapiens) (UniProt O75469). In words: Human pregnane X receptor (PXR) small molecule agonists, qHTS assay (AID 1346982). Further: nearly all actives have a fitted effect of over 35% in size. Further: potency means the concentration at half of the fitted maximal effect. The method, boiled down:
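Agonist mode: luminescence from ONE-Glo after 24 h compound exposure at 37C in HepG2 cells carrying hPXR-responsive CYP3A4 luciferase, plated in charcoal-stripped serum medium 5 h beforehand.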

Assay [14] addresses Cytochrome P450 2D6 (Homo sapiens) (UniProt P10635). Kind of assay: Cytochrome P450 Family 2 Subfamily D Member 6 (CYP2D6) small molecule antagonists: luciferase reporter qHTS assay (AID 1671196). Further: nearly all actives have a fitted effect of over 50% in size. Further: potency means the concentration at half of the fitted maximal effect. The method, boiled down:
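CYP2D6 activity was followed as luminescence from its luciferin product after a 1 h NADPH-driven reaction at room temperature. Enzyme-substrate mix and compound were pre-incubated for 10 min, and the signal was read 20 min after adding detection reagent.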

Assay [15] in a line: qHTS assay to identify small molecule antagonists of the progesterone receptor (PR) signaling pathway - cell viability counter screen (AID 1346798). Further: nearly all actives have a fitted effect of over 50% in size. Further: potency means the concentration at half of the fitted maximal effect. The method, boiled down: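 Viability was determined by ATP-based luminescence (CellTiter-Glo) in PR-UAS-bla HEK293T cells cultured in 2% charcoal-stripped serum and incubated 16 hr with compounds under R5020 stimulation.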
A short description of assay [16]: qHTS assay to identify small molecule agonists of the progesterone receptor (PR) signaling pathway - cell viability counter screen (AID 1346799; calls by dose curve; further: nearly all actives have a fitted effect of over 45% in size; further: potency means the concentration at half of the fitted maximal effect). The method, boiled down:
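Viability was scored by ATP luminescence (CellTiter-Glo, 30 min, room temperature) in the same wells used for the reporter readout, after 16 hr compound exposure of PR-UAS-bla HEK293T cells.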

A short description of assay [17]: qHTS assay to identify small molecule agonists of the TGF-beta/Smad signaling pathway (AID 1346859; active means well fitted activation curve with a large enough effect in the signal ratio in the repeat runs, not every such curve was filed as active; the % refers to the signal ratio; further: series mostly up to about 77 µM). The method, boiled down: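 Dual-wavelength fluorescence (460/530 nm emission) quantified beta-lactamase expression under the Smad binding element in HEK 293T cells following 5 hr compound treatment at 37 C.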
Assay [18] concerns the target Nuclear receptor subfamily 1 group I member 2 (Rattus norvegicus) (UniProt Q9R1A7). In words: Rat pregnane X receptor (rPXR) activation by small molecules, qHTS assay (AID 1346983). Further: nearly all actives have a fitted effect of over 20% in size. The conditions noted are these: rPXR luciferase reporter cells, One-Glo luminescence, 24 h; stronger effect = higher value. The method, boiled down:
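Cell-based rPXR activation assay: rPXR cells, 2,000 per well, rested 5hr at 37 C, then exposed to compounds in DMSO for 24 hr at 37 C. Luciferase activity read by One-Glo luminescence after 30 min at room temperature.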

Unmarked numbers belong to inactive results. Records with an inconclusive call do not appear. Activity calls are given as the source filed them. Unless noted, the call rests on the fitted dose curve; in most records, active means well fitted curve in the direction sought with a large enough effect in the repeat runs; inconclusive means weak or mixed curves; inactive means no such curve, though single readings can be large; an effect the other way counts as inactive or inconclusive.
On the % scale 0 is the no-effect control and ±100 the full control effect.

Sequence of Thyrotropin-releasing hormone receptor (Homo sapiens) (P34981 whole entry, looked up): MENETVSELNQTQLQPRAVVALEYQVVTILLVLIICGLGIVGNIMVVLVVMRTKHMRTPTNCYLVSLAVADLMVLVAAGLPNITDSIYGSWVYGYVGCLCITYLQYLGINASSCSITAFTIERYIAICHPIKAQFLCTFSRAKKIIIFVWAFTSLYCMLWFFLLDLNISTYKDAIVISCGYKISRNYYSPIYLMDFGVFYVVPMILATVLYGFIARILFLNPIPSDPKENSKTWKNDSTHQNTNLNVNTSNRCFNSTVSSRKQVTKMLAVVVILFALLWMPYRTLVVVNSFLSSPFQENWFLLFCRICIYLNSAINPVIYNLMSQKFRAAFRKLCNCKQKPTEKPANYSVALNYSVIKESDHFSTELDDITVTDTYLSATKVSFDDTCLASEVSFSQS
Sequence of Nuclear receptor subfamily 1 group I member 2 (Homo sapiens) (O75469 whole entry, looked up): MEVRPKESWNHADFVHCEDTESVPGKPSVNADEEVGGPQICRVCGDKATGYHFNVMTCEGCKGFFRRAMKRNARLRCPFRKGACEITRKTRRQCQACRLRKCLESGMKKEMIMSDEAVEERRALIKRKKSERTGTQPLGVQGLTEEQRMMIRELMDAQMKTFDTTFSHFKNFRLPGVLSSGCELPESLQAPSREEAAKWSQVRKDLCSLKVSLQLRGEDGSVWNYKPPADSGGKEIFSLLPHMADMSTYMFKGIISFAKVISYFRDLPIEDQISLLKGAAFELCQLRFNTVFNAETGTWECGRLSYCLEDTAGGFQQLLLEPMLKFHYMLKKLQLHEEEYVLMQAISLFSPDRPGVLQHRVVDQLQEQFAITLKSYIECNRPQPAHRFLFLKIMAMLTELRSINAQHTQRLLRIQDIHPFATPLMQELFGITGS
Sequence of Cytochrome P450 2D6 (Homo sapiens) (P10635 whole entry, looked up): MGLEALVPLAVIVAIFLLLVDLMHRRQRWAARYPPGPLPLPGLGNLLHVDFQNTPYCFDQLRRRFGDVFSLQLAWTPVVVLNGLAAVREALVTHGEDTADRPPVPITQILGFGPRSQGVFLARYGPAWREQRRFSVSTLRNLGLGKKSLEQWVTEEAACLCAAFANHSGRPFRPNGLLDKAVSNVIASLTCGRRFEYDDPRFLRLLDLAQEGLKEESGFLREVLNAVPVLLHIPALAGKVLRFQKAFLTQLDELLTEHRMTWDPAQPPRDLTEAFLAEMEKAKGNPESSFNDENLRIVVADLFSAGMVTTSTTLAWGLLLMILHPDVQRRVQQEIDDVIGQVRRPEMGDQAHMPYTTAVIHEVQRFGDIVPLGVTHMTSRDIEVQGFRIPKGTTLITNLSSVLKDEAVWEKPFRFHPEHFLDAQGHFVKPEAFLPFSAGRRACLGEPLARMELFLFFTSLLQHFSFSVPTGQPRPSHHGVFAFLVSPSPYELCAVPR
Sequence of Progesterone receptor (Homo sapiens) (P06401 whole entry, looked up): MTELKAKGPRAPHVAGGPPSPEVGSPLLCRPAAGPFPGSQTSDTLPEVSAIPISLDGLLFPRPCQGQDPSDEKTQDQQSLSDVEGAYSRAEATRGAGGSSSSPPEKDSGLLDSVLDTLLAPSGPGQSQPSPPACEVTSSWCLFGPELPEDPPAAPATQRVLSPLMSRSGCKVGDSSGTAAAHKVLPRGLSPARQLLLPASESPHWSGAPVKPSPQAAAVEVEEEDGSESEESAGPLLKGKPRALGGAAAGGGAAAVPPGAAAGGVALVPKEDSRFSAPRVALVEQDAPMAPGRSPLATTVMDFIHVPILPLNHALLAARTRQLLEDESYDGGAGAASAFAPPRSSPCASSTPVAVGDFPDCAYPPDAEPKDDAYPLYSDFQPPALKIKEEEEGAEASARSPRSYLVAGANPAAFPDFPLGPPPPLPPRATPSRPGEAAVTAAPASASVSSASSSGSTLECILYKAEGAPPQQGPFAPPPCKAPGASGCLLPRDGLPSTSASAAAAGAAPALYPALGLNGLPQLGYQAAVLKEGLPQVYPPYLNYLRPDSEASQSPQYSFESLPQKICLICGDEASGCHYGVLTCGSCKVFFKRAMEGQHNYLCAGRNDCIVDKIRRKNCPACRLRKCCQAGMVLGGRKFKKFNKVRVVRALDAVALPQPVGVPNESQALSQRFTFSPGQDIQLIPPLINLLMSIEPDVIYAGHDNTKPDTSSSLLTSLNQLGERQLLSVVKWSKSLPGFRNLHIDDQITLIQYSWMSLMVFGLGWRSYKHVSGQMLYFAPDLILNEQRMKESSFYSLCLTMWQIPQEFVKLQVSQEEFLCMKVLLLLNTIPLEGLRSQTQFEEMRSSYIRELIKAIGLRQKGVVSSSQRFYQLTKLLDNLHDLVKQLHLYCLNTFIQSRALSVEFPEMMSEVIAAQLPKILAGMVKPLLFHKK
Sequence of Nuclear receptor subfamily 1 group I member 2 (Rattus norvegicus) (Q9R1A7 whole entry, looked up): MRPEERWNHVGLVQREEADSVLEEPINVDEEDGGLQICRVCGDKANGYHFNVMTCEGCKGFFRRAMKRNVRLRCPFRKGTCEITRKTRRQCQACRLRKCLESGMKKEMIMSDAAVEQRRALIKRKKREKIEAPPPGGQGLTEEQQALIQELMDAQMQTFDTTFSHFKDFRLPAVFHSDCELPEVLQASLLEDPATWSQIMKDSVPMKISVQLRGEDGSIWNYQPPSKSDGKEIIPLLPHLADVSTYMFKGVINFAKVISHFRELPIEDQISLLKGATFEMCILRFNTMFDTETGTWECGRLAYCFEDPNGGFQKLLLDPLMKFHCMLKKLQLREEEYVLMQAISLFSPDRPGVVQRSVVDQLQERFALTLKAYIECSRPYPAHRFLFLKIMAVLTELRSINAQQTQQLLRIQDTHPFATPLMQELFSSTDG

As to `Fc1ccc(C(c2ccc(F)cc2)N2CCNCC2)cc1`, the Potency result in [1], in [2], in [3], in assay [4], in [5] and in assay [6] was “inactive” each time. The Potency result in assay [8], in assay [9], in assay [10], in assay [11], in assay [12] and in [13] was “inactive” each time. Besides, the molecule was called inactive in assay [7]. The Potency in assay [14] is 2.19 µM (active).
On to `CCCC(=O)OCOC(=O)C1=C(C)NC(C)=C(C(=O)OC)C1c1cccc(Cl)c1Cl` (centres undefined), for which the Potency entry in [1], in [2], in assay [15], in assay [16], in assay [4] and in assay [5] was “inactive” in each case. For the same molecule, the Potency result in assay [8], in [9], in assay [10], in assay [11], in assay [12] and in assay [14] was “inactive” in each case.
Consider `O=S(=O)(O)c1ccc(N=Nc2c(O)ccc3ccccc23)cc1`, for which the Potency in [1] was 27.3 µM (active); in assay [15], 8.63 µM (active); in [16] it was 7.7 µM (active); in assay [8] it was 27.3 µM (active); in assay [10] it was 30.6 µM (active); in assay [12], 30.6 µM (active). In [14], the Potency was 35.6 µM (active). In addition, the Potency entry in [2], in assay [4], in assay [5], in assay [17], in [6] and in [9] was “inactive” throughout. In assay [11], the Potency entry is “inactive”. The result in [7] was inactive.
On to `CC(=O)Oc1cc2c(s1)CCN(C(C(=O)C1CC1)c1ccccc1F)C2` (centres undefined), for which the Potency result in assay [1], in assay [2], in assay [15], in assay [16], in assay [4] and in assay [5] was “inactive” in each case. For the same molecule, the Potency entry in [6], in assay [8], in assay [9], in assay [10], in assay [11] and in [12] was “inactive” in each case. In assay [7], the molecule was classed as inactive. Besides, the Potency was 26.6 µM (active) in assay [13] and 8.71 µM (active) in assay [14].
`COc1ccc2cc1Oc1ccc(cc1)C[C@H]1c3c(cc4c(c3Oc3cc5c(cc3OC)CCN(C)[C@@H]5C2)OCO4)CCN1C`: the Potency was 13.3 µM (active) in assay [1]; 11.9 µM (active) in assay [8]; 29.8 µM (active) in [10]; 26.6 µM (active) in [12]; 9.44 µM (active) in assay [13]; 15.5 µM (active) in assay [14]. Also, the Potency result in assay [2], in assay [3], in [16], in assay [4], in assay [5] and in assay [6] was “inactive” each time. Also, the call in [7] was inactive. Also, in assay [18], the max activation was -17.4%.
In the case of `O=C(O)CCN(C1(C(=O)NO)CCCC1)S(=O)(=O)c1ccc(Oc2ccc(F)cc2)cc1`, the Potency result in [1], in assay [2], in [3], in [15], in assay [4] and in assay [17] was “inactive” each time. In addition, the Potency result in assay [6], in assay [9], in assay [10], in assay [11], in assay [12] and in assay [14] was “inactive” throughout. The call in [7] was inactive.
Turning to `CCC(C)[O-].CCC(C)[O-].CCOC(=O)/C=C(/C)[O-].[Al+3]`, the Potency result in assay [1], in [2], in [3], in [15], in [4] and in [5] was “inactive” each time. In addition, the Potency entry in assay [17], in assay [8], in [9], in [10] and in [11] was “inactive” each time.

The record behind these values is PubChem BioAssay (Tox21).
